According to the supplement of paper PMC7156485:
± gives the standard deviation of the averaged measurements.

What follows are molecules tested on HCC1569 (assay: cell number relative to DMSO (% of DMSO); higher = more cells (less growth inhibition / toxicity)). Conditions: concentration: 10 µM; 24 h.
Summary of the method: (§1)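 Using 384-well plates with 800 cells per well in RPMI plus 10% FBS, HCC1569 and TDF cells were exposed to compounds at 10 µM, in triplicate, for 24 h at 37 °C. Imaging of six fields per well at ×10 followed H1.0 and DAPI staining. The reported quantity, H1.0 nuclear intensity or cell number, is a median of replicates given as percent of the plate control, and HCC1569 values were smoothed for positional effects.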
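Note: TDF denotes transformed human dermal fibroblasts of mesenchymal origin.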

Compound | cell number
CC(C)C[C@H](NC(=O)C(O)[C@H](N)Cc1ccc([N+](=O)[O-])cc1)C(=O)O.Cl (some centres not stated) | 104
CC(=O)NNC(=O)N1Cc2ccccc2Oc2ccc(Cl)cc21 | 101
Cc1ncc(Cl)cc1NCc1ccc(C(=O)N[C@@H](CC2CCCC2)C(=O)NC2CC2)s1 | 96.6
CC(C)n1cnc2c(NCc3ccccc3)nc(NCCCO)nc21 [Bohemine] | 91.4
CCCCCCCCCCCCCCCCn1cc[n+](Cc2ccccc2)c1C.[I-] [eEF-2 Kinase Inhibitor, NH125] | 36.6
O=C(OC1Cc2c(O)cc(O)cc2OC1c1cc(O)c(O)c(O)c1)c1cc(O)c(O)c(O)c1 (configuration not stated) [Epigallocatechin gallate] | 105
CCN(CC)Cc1ccc(C(=O)N(CCc2ccccc2OC)[C@@H]2CCNC2)cc1.Cl.Cl | 98.5
Cl.O=C1CC2(CCCC2)CC(=O)N1CCCCN1CCN(c2ncccn2)CC1 [Buspirone hydrochloride] | 97.6

These molecules were tested on TDF in the same assay as above. Conditions: concentration: 10 µM; 24 h.
Summary of the method: as §1

Compound | cell number
O=c1cc(-c2ccc(O)cc2)oc2cc(OC3OC(CO)C(O)C(O)C3O)cc(O)c12 (configuration not stated) [Apigenin-7-glucoside] | 99.3
O=c1ccc2ccc(O)c(O)c2o1 [7,8-dihydroxy-2H-chromen-2-one] | 79.9
COc1cc2c(CCNC(C)=O)c[nH]c2cc1O [6-Hydroxymelatonin] | 110
O=c1[nH]ccc2c(S(=O)(=O)N3CCCNCC3)cccc12 | 110
Nc1nc(=O)c2ncn(COC(CO)CO)c2[nH]1 [Ganciclovir] | 99.6 ± 5.2
NC(CS(=O)O)C(=O)O [L-Cysteinesulfinic Acid] | 113
CC(C)(O)c1ccccc1CCC(SCC1(CC(=O)O)CC1)c1cccc(C=Cc2ccc3ccc(Cl)cc3n2)c1 (configuration not stated) [Montelukast] | 101
CCCCC(C)(O)CC=CC1C(O)CC(=O)C1CCCCCCC(=O)OC (configuration not stated) [Misoprostol] | 107
Nc1ccc(N2C(=O)c3ccccc3C2=O)c(Cl)c1 [N-(4-Amino-2-chlorophenyl)phthalimide] | 107
CC(=O)Nc1nc(C)c(S(=O)(=O)Nc2ccc(C(O)(C(F)(F)F)C(F)(F)F)cc2)s1 | 109
COC1C=COC2(C)Oc3c(C)c(O)c4c(O)c(cc(O)c4c3C2=O)NC(=O)C(C)=CC=CC(C)C(O)C(C)C(O)C(C)C(OC(C)=O)C1C (configuration not stated) | 105
O=C(O)c1cn(C2CC2)c2cc(N3C[C@@H]4C[C@H]3CN4)c(F)cc2c1=O | 109
COC1C(OC(=O)c2ccc(C)[nH]2)C(O)C(Oc2ccc3c(O)c(NC(=O)c4c[nH]c(C(=O)Nc5c(O)c6ccc(OC7OC(C)(C)C(OC)C(OC(=O)c8ccc(C)[nH]8)C7O)c(C)c6oc5=O)c4C)c(=O)oc3c2C)OC1(C)C (configuration not stated) [Coumermycin A1] | 100
CC(C)c1ccc2oc3nc(N)c(C(=O)O)cc3c(=O)c2c1 | 109
CC1CCC2(C(=O)O)CCC3(C)C(=CCC4C5(C)CC(O)C(O)C(C)(CO)C5C(O)CC43C)C2C1C (configuration not stated) [Madecassic acid] | 102
Br.C=CCN1CCc2c(cc(O)c(O)c2Br)C(c2ccccc2)C1 (stereo not drawn) [R(+)-6-Bromo-APB hydrobromide] | 87.2
Cc1onc(-c2ccccc2)c1C(=O)NC1C(=O)N2C1SC(C)(C)C2C(=O)[O-] (configuration not stated) [Oxacillin] | 105
CCCCCC=CCC=CCC=CCC=CCCCC(=O)O [Arachidonic acid] | 93.9 ± 1.1
C=CC1CN2CCC1CC2C(O)c1ccnc2ccc(OC)cc12.Cl.O (configuration not stated) | 90.1
CC(=O)OCC1=C(C(=O)[O-])N2C(=O)C(NC(=O)CSc3ccncc3)C2SC1.[Na+] (configuration not stated) [Cephapirin sodium] | 103
CC(=O)OC1C(=O)C2(C)C(O)CC3OCC3(OC(C)=O)C2C(OC(=O)c2ccccc2)C2(O)CC(OC(=O)C(O)C(NC(=O)c3ccccc3)c3ccccc3)C(C)=C1C2(C)C (configuration not stated) [Taxol] | 10.1 ± 1.7
CCC(=O)c1ccc2c(c1)N(CCCN(C)C)c1ccccc1S2.Cl [Propionylpromazine hydrochloride] | 97.1
O=C(Nc1ncc(-c2cc(C(F)F)nn2-c2c(Cl)cccc2Cl)s1)C1CC1 | 9.11
CC(C)(C)c1onc(OCP(=O)(O)O)c1CC(N)C(=O)O (configuration not stated) | 113
